{"source": "PubChem BioAssay (NCATS)", "note": "Records with an inconclusive call do not appear. Entries that show only a call come without a potency. Activity calls are given as the source filed them. Calls follow the shape of the full dose curve. Peptide text beside a SMILES is read from it.", "data": [{"target": "Nucleoprotein (Lymphocytic choriomeningitis virus (strain Armstrong)) (UniProt P09992)", "sequence (P09992 whole entry, looked up)": "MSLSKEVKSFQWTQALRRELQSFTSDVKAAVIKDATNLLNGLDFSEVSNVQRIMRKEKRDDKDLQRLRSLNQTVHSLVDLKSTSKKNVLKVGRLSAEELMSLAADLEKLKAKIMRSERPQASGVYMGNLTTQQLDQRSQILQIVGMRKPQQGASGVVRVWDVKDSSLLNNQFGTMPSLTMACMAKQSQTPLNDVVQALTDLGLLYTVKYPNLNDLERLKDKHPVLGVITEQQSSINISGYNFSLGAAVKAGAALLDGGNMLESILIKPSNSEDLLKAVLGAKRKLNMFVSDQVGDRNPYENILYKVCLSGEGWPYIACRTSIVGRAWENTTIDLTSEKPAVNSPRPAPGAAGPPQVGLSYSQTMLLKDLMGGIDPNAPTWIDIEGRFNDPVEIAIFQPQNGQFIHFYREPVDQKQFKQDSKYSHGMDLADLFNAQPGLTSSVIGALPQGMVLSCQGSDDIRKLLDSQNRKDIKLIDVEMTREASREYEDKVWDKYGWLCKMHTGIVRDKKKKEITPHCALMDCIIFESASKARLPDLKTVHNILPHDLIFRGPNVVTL", "experiment": "qHTS for Inhibitors of the Functional Ribonucleoprotein Complex (vRNP) of Lymphocytic Choriomeningitis Arenaviruses (LCMV): LCMV Primary Screen - GLuc reporter signal (AID 1347086); also: nearly all actives have a fitted effect of over 70% in size", "conditions": "LCMV minigenome vRNP cell assay, Gaussia luciferase reporter; series mostly up to 57.5 µM", "values": [{"smiles": "CC(C)(C)C(=O)OCOC(=O)[C@@H]1N2C(=O)[C@@H](NC(=O)[C@H](N)c3ccccc3)[C@H]2SC1(C)C", "Potency": "inactive"}, {"smiles": "C/C=C/c1ccc(OC)cc1", "Potency": "inactive"}, {"smiles": "C=CC[N+]1([C@H]2C[C@H]3[C@@H]4CC[C@H]5C[C@H](OC(C)=O)[C@@H](N6CCCCC6)C[C@]5(C)[C@H]4CC[C@]3(C)[C@H]2OC(=O)CC)CCCCC1", "Potency": "inactive"}, {"smiles": "CN(C)CCOC1=Cc2ccccc2Sc2ccc(Cl)cc21", "Potency": "inactive"}, {"smiles": "O=C(O)c1cn(C2CC2)c2cc(Cl)c(F)cc2c1=O", "Potency": "inactive"}, {"smiles": "CCN(CC)CCCN(c1ccccc1)C1Cc2ccccc2C1", "Potency": "inactive"}, {"smiles": "O=C(CCN1CCN(CCO)CC1)N1c2ccccc2Sc2ccc(C(F)(F)F)cc21", "Potency": "inactive"}, {"smiles": "NCCc1cnc[nH]1", "Potency": "inactive"}, {"smiles": "c1cc(CN2CCCCC2)cc(OCCCNc2nc3ccccc3s2)c1", "Potency": "inactive"}, {"smiles": "OC(CCCN1CCCCC1)(c1ccccc1)c1ccccc1", "Potency": "inactive"}, {"smiles": "CCOC(=O)CN1CCCC1=O", "Potency": "inactive"}, {"smiles": "CC1(C)[C@@H](OC(=O)CCC(=O)O)CC[C@]2(C)[C@H]3C(=O)C=C4[C@@H]5C[C@@](C)(C(=O)O)CC[C@]5(C)CC[C@@]4(C)[C@]3(C)CC[C@@H]12", "Potency": "inactive"}, {"smiles": "CC(C)=CCOc1ccc(/C=C/C(=O)c2ccc(OCC=C(C)C)cc2OCC(=O)O)cc1", "Potency": "inactive"}, {"smiles": "CC(=O)N[C@@H](CO)C(=O)N[C@@H](CC(=O)O)C(=O)N[C@@H](CCCCN)C(=O)N1CCC[C@H]1C(=O)O", "note": "(Ac-SDKP-OH)", "Potency": "inactive"}, {"smiles": "CC(=O)Oc1ccc(C(=C2CCCCC2)c2ccc(OC(C)=O)cc2)cc1", "Potency": "inactive"}, {"smiles": "O=C(O)COC(=O)Cc1ccccc1Nc1c(Cl)cccc1Cl", "Potency": "inactive"}, {"smiles": "C[C@]12CC[C@@H]3c4ccc(O)cc4CC[C@H]3[C@@H]1CCC2=O", "Potency": "inactive"}, {"smiles": "O=c1[nH]c2cc(C(F)(F)F)c(N3CCOCC3)cc2n(CP(=O)(O)O)c1=O", "Potency": "inactive"}, {"smiles": "C1CCN2C[C@@H]3C[C@@H](CN4CCCC[C@@H]34)[C@H]2C1", "Potency": "inactive"}, {"smiles": "CN(C)[C@@H](CCOc1cccc2ccccc12)c1ccccc1", "Potency": "inactive"}, {"smiles": "CCC(C(=O)OCCN1CCOC(c2ccccc2)C1C)c1ccccc1", "note": "(stereo not given)", "Potency": "inactive"}, {"smiles": "CC(=O)N[C@H]1[C@H]([C@H](O)[C@H](O)CO)OC(C(=O)O)=C[C@@H]1N=C(N)N", "Potency": "inactive"}, {"smiles": "NCC1CCC(C(=O)Oc2ccc(CCC(=O)O)cc2)CC1", "note": "(stereo not given)", "Potency": "inactive"}, {"smiles": "Cc1ncc(COP(=O)(O)O)c(C=O)c1O", "Potency": "inactive"}, {"smiles": "CNC(=O)c1cnn(-c2nc(N)c3ncn([C@@H]4O[C@H](CO)[C@@H](O)[C@H]4O)c3n2)c1", "Potency": "inactive"}, {"smiles": "O=c1[nH]c(=O)c2ccccc2o1", "Potency": "inactive"}, {"smiles": "Cc1ccc(=O)n(-c2ccccc2)c1", "Potency": "inactive"}, {"smiles": "CN1CCCN=C1COC(=O)C(O)(c1ccccc1)C1CCCCC1", "note": "(stereo not given)", "Potency": "inactive"}, {"smiles": "C1CCC(C(CC2CCCCN2)C2CCCCC2)CC1", "note": "(stereo not given)", "Potency": "inactive"}, {"smiles": "O=C(O)C1CCC1", "Potency": "inactive"}, {"smiles": "CCn1ccnc1CC1COc2ccccc2O1", "note": "(stereo not given)", "Potency": "inactive"}, {"smiles": "C#C[C@]1(O)CC[C@H]2[C@@H]3CCc4cc(OC)ccc4[C@H]3CC[C@@]21C", "Potency": "inactive"}, {"smiles": "CCCCN(CCCC)CC(O)c1cc(Cl)cc2c1-c1ccc(Cl)cc1/C2=C/c1ccc(Cl)cc1", "note": "(stereo not given)", "Potency": "inactive"}, {"smiles": "COc1ccccc1OC(=O)Oc1ccccc1OC", "Potency": "inactive"}, {"smiles": "COCCc1ccc(OCC2CO2)cc1", "note": "(stereo not given)", "Potency": "inactive"}, {"smiles": "CCCOc1ccc(C(=O)OCCN(CC)CC)cc1N", "Potency": "inactive"}, {"smiles": "O=C(O)C(=O)Nc1cccc(-c2nn[nH]n2)c1", "Potency": "inactive"}, {"smiles": "NCCNC(=O)c1ccc(Cl)cn1", "Potency": "inactive"}, {"smiles": "CCCCC1C(=O)N(c2ccccc2)N(c2ccc(O)cc2)C1=O", "note": "(stereo not given)", "Potency": "inactive"}, {"smiles": "Cc1c(C)n(Cc2ccccc2)c2ccc(C(=O)OCCN(C)C)cc12", "Potency": "inactive"}]}]}
